Screening results as filed in PubChem BioAssay.
This is a sample that favours compounds with a hit; in the whole collection about 19% have one here.
HT1080-NT tox = kills 2HG-producing HT-1080-NT fibrosarcoma cells | 360,000 tested, 1.6% active | AID 686970 | HT-1080-NT fibrosarcoma viability, CellTiter-Glo ATP luminescence, 48 h | Potency, µM (titrated, usually from 46.1 µM), for the others: at the top dose activity, negative = less viability, hits mostly cytotoxic;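 also: NT is the 2HG producing partner of a matched IDH1 knockdown line; 0% = DMSO-treated cells and -100% = media-only wells without cells; nearly all actives have a fitted effect of over 55% in size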
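Viability by CellTiter-Glo luminescence after 48 h compound exposure at 37C of HT-1080-NT cells (750/well, RPMI, 5% FBS). % activity scaled between DMSO wells and medium-only wells, then curve-fitted and categorized by curve class.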
HT1080 IDH1KD tx = kills HT-1080 cells with IDH1 knockdown; HT-1080 IDH1 knockdown viability, ATP luminescence, 48 h; Potency, µM (highest dose often 46.1 µM), for inactives: top-dose activity, negative = toxicity, hits mostly cytotoxic; 360,000 tested, 2% active; AID 686971;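 also: 0% = DMSO wells and -100% = cell-free medium wells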
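Cytotoxicity counter-line: IDH1KD HT-1080, 48 h, CellTiter-Glo. Curves classed by r2, magnitude and activity.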
TDP1 cell CPT = growth inhibition of DT40 Tdp1-/-;hTDP1 cells with camptothecin (screen for TDP1 inhibitors). chicken DT40 Tdp1-/-;hTDP1 cells + 20 nM CPT, ATP luminescence, 48 h. Potency, µM (titrated, usually from 46.2 µM), without a hit: at the top dose activity change, negative = growth inhibition, most hits filed as inhibitors. 420,000 tested, 12% active. AID 686979; also: nearly all actives have a fitted effect of over 55% in size
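Cell growth measured by CellTiter-Glo luminescence after a minimum 48 h, 37 C compound exposure with 20 nM CPT in Tdp1-knockout DT40 cells stably expressing hTDP1, seeded 400/well; qHTS titration format.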
KB-3-1 tox = KB-3-1 parental cell cytotoxicity | KB-3-1 viability, CellTiter-Glo ATP luminescence, 72 h | Potency, µM (highest dose often 46.1 µM), usual class: cytotoxic | 400,000 tested, 1.4% active; also: nearly all actives have a fitted effect of over 60% in size
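Multi-concentration cytotoxicity screen in KB-3-1 cells grown in DMEM lacking phenol red with 10% FBS. After 72 h at 37 °C with compound, ATP-dependent luminescence was recorded.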
KB-V1 cytotox = kills drug-selected multidrug resistant KB-V1 cells; KB-V1 MDR cells viability, CellTiter-Glo, 72 h; Potency, µM (series often up to 46.1 µM), most hits filed as cytotoxic; 400,000 tested, 3.4% active; AID 1347076; also: nearly all actives have a fitted effect of over 60% in size
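In this primary screen, KB-V1 cells overexpressing P-gp are incubated with library compounds (lowest to highest concentration) for 72 h at 37 degrees C before a luminescent ATP viability read.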
DT40 TDP1 no CPT = qHTS for Inhibitors of human tyrosyl-DNA phosphodiesterase 1 (TDP1): qHTS in cells in absence of CPT; DT40 Tdp1-/- hTDP1 cells, no CPT, ATP luminescence, 48 h; AID 686978, 2013; 420,000 tested, 15% active; Potency, µM (doses to about 46.2 µM), for inactives: at the highest dose activity change, negative = growth inhibition, actives largely listed as inhibitors; also: nearly all actives have a fitted effect of over 55% in size
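No-CPT arm: Tdp1-/-;hTDP1 DT40 cells (400/well) plus compounds, incubated ≥48 hr at 37 °C. Readout CellTiter-Glo luminescence.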
* hit, by the source's call; i = inactive; ? = inconclusive; / = no result given; [ ] = another dose, or the depositor's remark. Calls follow the shape of the dose curve; as a rule, active = well fitted curve in the direction sought with a large enough effect; inconclusive = small, poorly fitted or top-dose-only effect, or another doubt; inactive = no such curve, though single readings can be large; an effect the other way counts as inactive or inconclusive. Unless noted, % is scaled to controls: 0 for no effect and ±100 for the full control effect; potency is read from the fitted curve at half-maximal effect.

SMILES | HT1080-NT tox | HT1080 IDH1KD tx | TDP1 cell CPT | KB-3-1 tox | KB-V1 cytotox | DT40 TDP1 no CPT
O=C(Cc1cccc2c(=O)cc(-c3ccccc3)oc12)OCCN1CCOCC1 | 18% | 1% | -5% | i | i | -10%
Cc1cc(O)ccc1-c1cccc2nccn12 | 10% | -1% | -26% | i | i | -6%
Cc1cc(C)c(S(=O)(=O)Nc2ccc(O)cc2)cc1C | -2% | -1% | ? | i | i | 21µM*
COc1ccc(CCNC(=O)c2ccc3c(c2)N(Cc2c(F)cccc2Cl)C(=O)CS3)cc1OC | / | / | 8.2µM* | i | i | 9.2µM*
COc1ccccc1CNC(=O)c1ccc2c(c1)N(Cc1c(F)cccc1Cl)C(=O)CS2 | / | / | ? | i | i | ?
CCCCc1nnc(NC(=O)c2ccc(OCc3c(C)noc3C)cc2)s1 | -14% | -29% | -7% | i | ? | -15%
NC(Cc1ccc(Cl)cc1)c1csc(NC(=O)Nc2ccccc2-c2ccccc2)n1 (centres undefined) | ? | ? | 13µM* | ? | ? | 12µM*
COC(=O)c1ccc(NS(=O)(=O)c2ccc3c(c2)oc(=O)n3C)cc1 | 8% | 12% | -29% | i | i | -8%
CCCCN1CC(c2nc3ccccc3n2CCCCOc2cc(C)cc(C)c2)CC1=O (centres undefined) | / | / | 12µM* | i | i | 7.3µM*
c1ccc(-c2cc3nc(NCC4CC4)nc(NCC4CCCCC4)c3s2)cc1 | 3.3µM* | 4.6µM* | 4.6µM* | ? | ? | 2.9µM*
CCCC[C@H]1COCCS(=O)(=O)N1Cc1cccc([N+](=O)[O-])c1 | 3% | 1% | -14% | i | ? | -11%
Cc1cccc(-c2nc3scc(CCNS(=O)(=O)c4ccc(F)cc4C)n3n2)c1 | / | / | ? | / | / | 16µM*
CC(NC(=O)c1sc2ncccc2c1-n1cccc1)c1ccccc1 (centres undefined) | / | / | ? | i | i | 23µM*
O=C(O)CCNC(=O)OCC1c2ccccc2-c2ccccc21 | 11% | -4% | 8.2µM* | i | i | ?
NC(=O)c1cccc(Nc2nc(C(N)CCc3ccccc3)cs2)n1 (centres undefined) | ? | ? | 2.1µM* | i | i | 2.9µM*
CCn1cc(/C=N\NC(=O)c2cc(-c3ccccc3OC)nc3ccccc23)c(C)n1 | 7% | 5% | ? | ? | i | 16µM*
COc1ccccc1C1CC(=O)Nc2cc3c(cc21)OCCO3 (centres undefined) | 2.2µM* | 1.8µM* | 5.2µM* | ? | 5.8µM* | 5.2µM*
CC(=O)c1cccc(NC(=O)CSc2nnc3ccc(-c4ccc(Br)cc4)nn23)c1 | / | / | 3% | / | / | -5%
Cc1cc(C)n(CC(=O)O)c(=O)c1[N+](=O)[O-] | -2% | -3% | 5% | i | i | 0%
COc1ccc(C2CC(=O)c3cnc(NC(=O)c4ccco4)nc3C2)cc1 (centres undefined) | -3% | 2% | -7% | ? | ? | -20%
O=C(NCC1(N2CCOCC2)CCCC1)c1cnn(-c2nccc(-c3cccs3)n2)c1C1CC1 | / | / | -2%[9.04 µM] | / | / | -10%
COc1ccc(NC(=O)c2cnc(C)cn2)cc1-n1cnnn1 | -13% | -27% | -14% | i | i | -13%
CCOC(=O)c1csc(NC(=O)C2=COCCO2)n1 | 0% | 1% | 0% | i | i | 16%
CC(C)(C)C(=O)NC1(C(F)(F)F)NC(=O)N(c2ccccc2F)C1=O (centres undefined) | 14% | 10% | 21% | i | i | 11%
